The whole screen tested about 340,000 compounds, of which about 6,900 (2%) were called active. The sample holds actives, similar compounds and a random draw of the others, so the mix is not that of the screen. Rule as the data show it: active = inhibition above about 30%; inactive = below that, where a call was filed.

D(2) dopamine receptor (Homo sapiens), sequence (P14416 whole entry, looked up): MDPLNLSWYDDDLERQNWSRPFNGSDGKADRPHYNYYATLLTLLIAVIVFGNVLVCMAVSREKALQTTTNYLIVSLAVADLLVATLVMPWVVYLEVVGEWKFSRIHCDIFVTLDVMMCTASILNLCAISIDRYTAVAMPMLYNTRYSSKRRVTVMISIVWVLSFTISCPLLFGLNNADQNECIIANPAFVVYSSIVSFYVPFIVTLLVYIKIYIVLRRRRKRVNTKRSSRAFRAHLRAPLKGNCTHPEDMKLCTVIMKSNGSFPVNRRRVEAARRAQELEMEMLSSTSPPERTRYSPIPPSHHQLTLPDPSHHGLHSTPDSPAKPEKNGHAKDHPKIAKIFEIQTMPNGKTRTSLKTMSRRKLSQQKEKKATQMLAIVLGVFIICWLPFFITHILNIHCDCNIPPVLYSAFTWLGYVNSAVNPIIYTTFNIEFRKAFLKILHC

This assay has as its target D(2) dopamine receptor (Homo sapiens) (UniProt P14416). Nature of the assay: HTS Assay for Allosteric Antagonists of the Human D2 Dopamine Receptor: Primary Screen for Antagonists. Also: 0% is about no effect. Particulars: HEK293 TREx D2 cells, calcium flux, dopamine EC80; at 10 µM; hits give high values. The source says:
NIH Chemical Genomics Center [NCGC] NIH Molecular Libraries Probe Centers Network [MLPCN] MLPCN Grant: NS064831-01 Assay Submitter (PI): David Sibley Dopamine receptors (DARs) are involved in the etiology and/or therapy of a number of neuropsychiatric and endocrine disorders. For instance, all receptor-based antiparkinsonian drugs work via stimulating the D2 DAR subtype whereas all FDA-approved antipsychotic agents are antagonists of this receptor. […] There are three different types of allosteric modulators that we are seeking, two of which will stimulate or augment receptor signaling, allosteric agonists and potentiators, while the third, allosteric antagonists, will attenuate receptor signaling. The present primary screening assay measures compound antagonism after an EC80 addition of dopamine by tracking calcium flux in a […], inducible Hek293 Trex D2 cell line.
Freshly passaged cells are plated in 1536 well black, clear bottom plates at a density of 4000 cells/well in 3 ul of complete media containing 1x tetracycline inducer. After an overnight incubation at 30 C in 5% CO2, cells are loaded with 2 ul of the no wash Calcium Assay Kit (ABD Bioquest) and incubated at room temperature for 30 to 90 minutes. Agonist read: A 10 cycle (1 second/cycle) baseline measurement is taken and then the FDSS online 1536 pintool delivers 23 nl of compound library (as well as dopamine controls) to the plate. The plate is measured for kinetically at 1 cycle/sec for 180 seconds. Following the 180 second read, 1 ul of an EC80 (negative modulation assay) is delivered by an onboard pipette head. Measurements are taken kinetically for an additional 180 seconds.
In the case of `CSc1ccccc1C(=O)OCC(=O)N1CCN(C(C)=O)CC1`, the inhibition is 0.24% (inactive). With `CCn1c(SCC(=O)NCC2CCCO2)nc2ccccc21` (stereo unspecified) the figure was -20.8% (inactive); with `COc1ccc(Cn2c(=S)[nH]c3cc(C(=O)NCCCN4CCOCC4)ccc3c2=O)cc1`, 35.6% (active). In the case of `COc1cccc(-c2nn(C)c3sc(C(=O)N4CCN(c5ccccc5)CC4)cc23)c1`, the inhibition was -14.9% (inactive). Turning to `O=C(N[C@@H](Cc1c[nH]c2ccccc12)C(=O)O)OCC1c2ccccc2-c2ccccc21`, the inhibition is 5.76% (inactive).

`Cc1c(NC(=O)C(C)Oc2cccc(Cl)c2)c(=O)n(-c2ccccc2)n1C` (stereo unspecified): the inhibition is -1.16% (inactive).

With `C/C(=N/NC(=O)c1ccc(NC(=O)c2ccc(F)cc2)cc1)c1ccccc1`, the inhibition is 14.8% (inactive). With `CC1(C)NC(=O)N(CC(=O)N2CCN(S(=O)(=O)c3ccccc3F)CC2)C1=O` the figure was -6.83% (inactive); with `CCCCN(CC(=O)NC(C)(C)C)C(=O)C(=O)Nc1ccc2c(c1)OCCO2`, 64.1% (active); with `O=C(Cc1ccc(Cl)cc1)NC1CCS(=O)(=O)C1` (stereo unspecified), -2.94% (inactive).

Turning to `O=C(CCc1ccccc1)NNC(=O)c1ccc(Br)cc1`, the inhibition was -5.25% (inactive). With `Cc1ccc(S(=O)(=O)Oc2ccc(/C=N/NC(=O)c3ccncc3)cc2)cc1`, the inhibition was -6.29% (inactive).

Consider `CCN(CC)CCn1c2c(c(SCC(=O)Nc3ccc(C(C)C)cc3)nc1=O)CCC2`, for which the inhibition was 14.2% (inactive). As for `COc1cccc(NC(=O)CN(C)C(=O)c2cc(C3CC3)nn2-c2ccccc2)c1`, the inhibition was -0.486% (inactive).

`CCOC(=O)Nc1ccc(S(=O)(=O)N(C)C(C)C)cc1`: the inhibition was 2.07% (inactive). With `CCOc1ccc(C(C(=O)NC2CCCC2)N(C(=O)c2snc(C(N)=O)c2N)C2CCCC2)cc1` (stereo unspecified), the inhibition was -2.16% (inactive). As to `Cc1ccc2[nH]c3c(c2c1)CN(C(=O)CN1CCN(c2ccccc2)CC1)CC3`, the inhibition is 4.69% (inactive). As for `O=C(O)c1ccccc1C(=O)Nc1ccccc1[N+](=O)[O-]`, the inhibition was 7.04% (inactive). Consider `Cc1ccc(-c2csc(NC(=O)C3=COCCO3)n2)cc1C`, for which the inhibition was 1.39% (inactive). On to `CCOc1ccc(C(O)Cn2c(=N)n(CCN3CCCCC3)c3ccccc32)cc1` (stereo unspecified), for which the inhibition is -7.44% (inactive). As to `O=C1C=C(c2cccc(Br)c2)C[C@@H](c2ccc(F)cc2)C1`, the inhibition is -5.1% (inactive). For `CC(C)Oc1ccc(S(=O)(=O)N2CCOCC2)cc1NC(=O)C1CCCC1`, the inhibition was -5.29% (inactive).

For the compound `COc1cccc(-n2c(Cc3cc(=O)[nH]c(=O)[nH]3)nnc2SCC(=O)Nc2ccccc2)c1`, the inhibition is -4.57% (inactive). With `COc1cccc(N2CCN(CC(=O)Nc3ccnn3C3CCCC3)CC2)c1`, the inhibition was 19.5% (inactive). Consider `CCc1nnc(NC(=O)C2CCN(C(=O)c3ccccc3C)CC2)s1`, for which the inhibition was 14.3% (inactive). For `Cn1c(-c2ccc(F)cc2)cc2onc(-c3ccccc3Cl)c2c1=O`, the inhibition was 8.07% (inactive). With `CC1CCCN(CC(O)COCc2ccccc2)C1` (stereo unspecified) the figure was 10.7% (inactive). For the compound `CC(C)(C)C(=O)OCc1nc(-c2ccc(O)c(O)c2)cs1`, the inhibition is 93.7% (active). With `O=C(COC(=O)c1ccccc1Cl)NC1CCCCCCC1`, the inhibition was 40.2% (active). Turning to `COCCn1c(C)cc(C(=O)CSc2ncnc3sc4c(c23)CCC4)c1C`, the inhibition was 9.53% (inactive). Regarding `CN1CCN(Cc2nc3cc(NC(=O)COc4ccc([N+](=O)[O-])cc4)ccc3n2C)CC1`, the inhibition was -8.44% (inactive). For `CC(C(=O)NC1CCCC1)N1CCN(S(=O)(=O)c2ccccc2Cl)CC1` (stereo unspecified), the inhibition was 10.1% (inactive).

Regarding `Cn1c(C(=O)NCCN2CCc3ccccc3C2)cc2c(=O)[nH]c3ccccc3c21`, the inhibition was 32.3% (active).

Regarding `Cc1c(/C=N\NC(=O)c2cc3ccccc3o2)c2ccccc2n1C`, the inhibition is 33.1% (active). As for `Nc1nnc(SCC(=O)NCC(=O)Nc2ccc(F)c(F)c2F)s1`, the inhibition is 17.4% (inactive). `COc1ccccc1-c1cc(C(=O)NCCCn2ccnc2)no1`: the inhibition is 45.9% (active). For `CCCC1C(=O)N2C(N(C)C)=Nc3ccc(C)cc3N2C1=O` (stereo unspecified), the inhibition was -7.75% (inactive). On to `COc1ccc(CCC(=O)N2CCN(S(=O)(=O)c3ccc(OC)cc3)CC2)cc1`, for which the inhibition was -16.3% (inactive). On to `Cc1ccc(-n2nc(C)c(/C=N/NC(=O)c3cccs3)c2Cl)cc1`, for which the inhibition was 32.5% (active). For the compound `Cc1ccc(CNC(=O)COc2ccc(S(=O)(=O)NC(C)C)cc2)cc1`, the inhibition was 6.5% (inactive). Turning to `CCOC(=O)c1cc(-c2ccccc2C)n(Cc2cc(C)no2)n1`, the inhibition is 9.49% (inactive). `Cc1ccc(CC(=O)N(C)CC(=O)N(CC(C)C)c2c(N)n(CC(C)C)c(=O)[nH]c2=O)cc1C`: the inhibition was 15% (inactive).

As to `O=S(=O)(c1cccs1)N1CCN(CCOc2ccccc2)CC1`, the inhibition was -9.4% (inactive). In the case of `O=C(NC1CCN(Cc2ccccc2)CC1)c1ccccc1F`, the inhibition is 21.8% (inactive).

As for `O=C(NC1CCCCC1)c1cc(C2CC2)on1`, the inhibition is -9.03% (inactive).

`Fc1cccc(Cl)c1CSc1ccc(-c2ccco2)nn1`: the inhibition is -10.9% (inactive).

On to `Cc1[nH]c2ccccc2c1/C=N/NC(=O)CNC(=O)c1ccc2c(c1)OCO2`, for which the inhibition was -12.8% (inactive). As for `Cc1cccc(C(=O)NCc2nnc(SC(C)C(=O)Nc3nnc(C)s3)n2C)c1` (stereo unspecified), the inhibition is 8.11% (inactive). Regarding `Nc1nc(SCc2ccc([N+](=O)[O-])cc2)c2ncn(C3OC(CO)C(O)C3O)c2n1` (stereo unspecified), the inhibition was 36.3% (active). For the compound `O=C(CSc1cccc[n+]1[O-])c1ccc(Cl)cc1`, the inhibition was 11.7% (inactive). In the case of `CCCC(=O)Nc1ncnc2c1ncn2[C@@H]1O[C@@H]2OP(=O)(O)OC[C@H]2[C@H]1OC(=O)CCC` it was -4.97% (inactive). Regarding `Cc1ccc(S(=O)(=O)Cc2cc(-c3ccc(Cl)cc3)no2)cc1`, the inhibition was -17% (inactive). On to `CCOC(=O)C(C)N(c1ccccc1Cl)S(C)(=O)=O` (stereo unspecified), for which the inhibition was -9.97% (inactive). With `CC1CCN(c2nc3c(c(=O)[nH]c(=O)n3C)n2CCCc2ccccc2)CC1`, the inhibition was -0.868% (inactive).

Turning to `CCN(C(=O)COC(=O)C1CCN(S(=O)(=O)c2ccc(C)c(C)c2)CC1)C1CCS(=O)(=O)C1` (stereo unspecified), the inhibition is 10.6% (inactive). With `CCCCOC(=O)c1[nH]c(C)c(C(=O)OC)c1C`, the inhibition was -12.8% (inactive).

Regarding `CC(CCc1ccccc1)NCC(O)c1cccc([N+](=O)[O-])c1` (stereo unspecified), the inhibition is 58.8% (active). In the case of `CSCc1ccc(C(=O)Nc2cc(C)cc(C)c2)cc1`, the inhibition is 30.3% (active). In the case of `COC(=O)CNS(=O)(=O)c1ccc(OC)cc1` it was 6.78% (inactive); in that of `O=C(Nc1ccccc1)C1CC(=O)n2c(nc3ccccc32)N1` (stereo unspecified), 33.6% (active); in that of `CCOC(=O)C1=C(c2ccc(OC)cc2)C(=O)c2ccccc2C1=O`, -4.28% (inactive).

Regarding `O=C(Nc1cccc(C(F)(F)F)c1)c1ccc(N2CCNCC2)c([N+](=O)[O-])c1`, the inhibition was 8.47% (inactive). Consider `CC(C)n1ncc2c(C(=O)NCc3ccccc3CN(C)C)cc(C3CC3)nc21`, for which the inhibition was 79.9% (active). In the case of `COc1ccc(N2CCN(C(C)=C3C(=O)c4ccccc4C3=O)CC2)cc1` it was 14.9% (inactive); in that of `O=C(c1ccncc1)N1CCN(S(=O)(=O)c2cccc([N+](=O)[O-])c2)CC1`, 4.87% (inactive). Regarding `CC1CCCCC1NC(=O)COC(=O)Cc1ccc(Cl)cc1` (stereo unspecified), the inhibition was -14.4% (inactive).

In the case of `COc1ccc(-c2cc(C(=O)NCCCn3ccnc3)no2)cc1`, the inhibition is 3.91% (inactive).

Regarding `CCOC(=O)C1CCN(C(=O)Cn2nc(C)c3c(C)n(-c4ccccc4)nc3c2=O)CC1`, the inhibition is 2.33% (inactive). In the case of `C=CCN1C(=O)C(O)(CC(=O)c2ccc(Cl)cc2)c2ccccc21` (stereo unspecified) it was 0.63% (inactive).

Regarding `COc1ccccc1CNC(=O)COC(=O)c1sc(C)nc1C`, the inhibition was 16.2% (inactive). With `N#Cc1ccc(C(c2ccc(C#N)cc2)n2cncn2)cc1` the figure was 48.6% (active).

As for `COc1ccc(-c2c(-c3cc(OC)cc(OC)c3)n(C)c3ccc(-c4ccn[nH]4)cc23)cc1`, the inhibition is -12.7% (inactive). Regarding `CCCC(=O)OCC(=O)Nc1cc(Cl)ccc1[N+](=O)[O-]`, the inhibition is -3.56% (inactive). For the compound `COc1ccc(N2CCN(Cc3ccc(Br)s3)CC2)cc1`, the inhibition was -12.7% (inactive). Turning to `Cc1ccc(NC(=O)COc2coc(CN3CCc4ccccc4C3)cc2=O)cc1Cl`, the inhibition was -2.55% (inactive). In the case of `CC(C)=CCC/C(C)=C/C(=O)O` it was 55.4% (active); in that of `Cc1c(NC(=S)Nc2ccccc2)c(=O)n(-c2ccccc2)n1C`, -10.1% (inactive); in that of `CCc1noc(C)c1C(=O)N1CCN(S(=O)(=O)c2cccc(C(F)(F)F)c2)CC1`, -22.3% (inactive). Consider `Cc1ccnc(NC(=O)C(C)N2C(=O)c3ccccc3C2=O)c1` (stereo unspecified), for which the inhibition is -8.26% (inactive). For `S=C(NCCc1ccccc1)NCc1ccccc1Cl`, the inhibition was -2.45% (inactive). Consider `Cc1ccc(NC(=O)COC(=O)CNC(=O)c2ccc(Cl)cc2Cl)cc1S(=O)(=O)N1CCOCC1`, for which the inhibition is -10.2% (inactive). With `CCC(C)N(C(=O)CSc1ncnc2c1cnn2-c1ccccc1)C1CCS(=O)(=O)C1` (stereo unspecified) the figure was 1.86% (inactive); with `COc1ccccc1N1CCN(Cc2ccc(OC)c3ccccc23)CC1`, 72.3% (active); with `CCOc1ccccc1NC(=O)CCS(=O)(=O)c1cccc2nsnc12`, 4.79% (inactive). In the case of `O=S(=O)(c1ccc(Br)cc1)c1nc(-c2ccccc2)oc1N1CCOCC1` it was 15.8% (inactive); in that of `Cc1ccccc1NC(=O)Cc1nc(COC(=O)c2cccnc2Cl)cs1`, 6.55% (inactive); in that of `Cc1nnc(SC(C)C(=O)Nc2ccc(S(=O)(=O)NC3CCCCC3)cc2)s1` (stereo unspecified), 61.3% (active). With `O=C(CSc1nnc(Nc2ccccc2F)s1)NC1CCCC1`, the inhibition was 12.9% (inactive). In the case of `CCOc1ccc(C(C)NC(=O)CN2C(=O)NC3(CCCCC3)C2=O)cc1OCC` (stereo unspecified) it was -2.35% (inactive); in that of `CC(C)N(C(=O)CN1CCN(S(=O)(=O)c2ccc(Br)s2)CC1)C(C)C`, -1.58% (inactive); in that of `Cc1ccc(Cl)cc1NC(=O)COC(=O)CC(C)(C)C`, 40.7% (active).

For orientation: inhibition means the drop in the measured response relative to a control, in per cent.

The record behind these values is PubChem BioAssay AID485344 (National Center for Advancing Translational Sciences (NCATS), 2010).
